Measured values published in the supplement of paper PMC10849652.
About 7,900 targets were measured; listed, in parts, are those with a hit and a random draw of the rest. About 0.6% of all pairs of compound and target were hits.

Key:
Test in all cases: log2 fold change, soluble protein after heating vs DMSO (PISA); higher = thermal stabilisation; K562 cells, 10 uM, 30 min; active = over 0.2 and 3.5 SD of the protein, either way, in both replicates (recomputed)
[1] = compound: C1=CC=C(C=C1)[C@H](COC2=CC3=C(C=C2)NC(=O)N3)NC(=O)C4=CC=CN(C4=O)CC5=CC(=C(C=C5)F)F
In short: (§1)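 Soluble protein was quantified by TMTpro 16plex LC-MS/MS after channel sums were equalised. It was obtained as the supernatant after 21,000xg for 90 min from pooled aliquots of K562 cells (2×10^6 cells/mL, 10 μM compound, 30 min) heated for 3 min across 48°C-58°C and extracted in PBS with 0.5% NP-40 at 4°C. Thermal stability values are relative to control samples and come from duplicates. They are given as log2 fold changes.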

[2] = compound: CC1=C(SC2=C1C(=N[C@H](C3=NN=C(N32)C)CC(=O)N)C4=CC=C(C=C4)Cl)C
In short: as §1

[3] = compound: CC1=C2C(=CC=C1)N=C(N(C2=O)C3=CC=CC=C3C)CN4C=NC5=C(N=CN=C54)N
In short: as §1

[4] = compound: Cc1sc2c(c1C)C(c1ccc(Cl)cc1)=N[C@@H](CC(=O)OC(C)(C)C)c1nnc(C)n1-2
In short: as §1

[5] = compound: c1ccc([C@@H]2C[C@H]2NC2CCNCC2)cc1
In short: as §1

UniProt P48509, sequence (P48509 whole entry, looked up): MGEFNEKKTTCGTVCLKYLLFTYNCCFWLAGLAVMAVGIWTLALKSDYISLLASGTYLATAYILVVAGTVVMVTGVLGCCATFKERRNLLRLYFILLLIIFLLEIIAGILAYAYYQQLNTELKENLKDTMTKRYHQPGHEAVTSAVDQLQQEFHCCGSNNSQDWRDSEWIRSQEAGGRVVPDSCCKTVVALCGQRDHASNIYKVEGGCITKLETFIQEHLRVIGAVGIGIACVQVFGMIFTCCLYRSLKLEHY
UniProt P48729, sequence (P48729 whole entry, looked up): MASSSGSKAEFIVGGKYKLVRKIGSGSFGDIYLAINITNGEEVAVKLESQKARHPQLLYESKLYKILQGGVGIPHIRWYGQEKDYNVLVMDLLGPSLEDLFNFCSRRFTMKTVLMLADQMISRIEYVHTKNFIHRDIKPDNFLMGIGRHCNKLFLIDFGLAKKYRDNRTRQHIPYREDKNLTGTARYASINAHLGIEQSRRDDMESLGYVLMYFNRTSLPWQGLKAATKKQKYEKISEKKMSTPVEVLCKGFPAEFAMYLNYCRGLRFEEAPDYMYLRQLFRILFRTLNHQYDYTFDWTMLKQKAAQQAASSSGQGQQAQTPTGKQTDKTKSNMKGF
UniProt Q9Y646, sequence (Q9Y646 whole entry, looked up): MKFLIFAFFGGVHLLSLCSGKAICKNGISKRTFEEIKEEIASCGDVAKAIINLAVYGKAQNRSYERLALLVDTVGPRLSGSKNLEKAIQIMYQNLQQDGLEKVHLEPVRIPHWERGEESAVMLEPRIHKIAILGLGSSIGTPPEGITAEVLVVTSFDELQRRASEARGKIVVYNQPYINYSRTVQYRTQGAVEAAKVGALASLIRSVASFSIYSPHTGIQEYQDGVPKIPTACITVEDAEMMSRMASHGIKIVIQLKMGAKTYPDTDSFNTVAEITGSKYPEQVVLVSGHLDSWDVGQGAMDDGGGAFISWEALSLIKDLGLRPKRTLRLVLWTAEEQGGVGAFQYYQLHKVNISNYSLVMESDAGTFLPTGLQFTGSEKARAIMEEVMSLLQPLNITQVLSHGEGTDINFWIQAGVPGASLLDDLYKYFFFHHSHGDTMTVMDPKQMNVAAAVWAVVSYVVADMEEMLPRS
UniProt P55060, sequence (P55060 whole entry, looked up): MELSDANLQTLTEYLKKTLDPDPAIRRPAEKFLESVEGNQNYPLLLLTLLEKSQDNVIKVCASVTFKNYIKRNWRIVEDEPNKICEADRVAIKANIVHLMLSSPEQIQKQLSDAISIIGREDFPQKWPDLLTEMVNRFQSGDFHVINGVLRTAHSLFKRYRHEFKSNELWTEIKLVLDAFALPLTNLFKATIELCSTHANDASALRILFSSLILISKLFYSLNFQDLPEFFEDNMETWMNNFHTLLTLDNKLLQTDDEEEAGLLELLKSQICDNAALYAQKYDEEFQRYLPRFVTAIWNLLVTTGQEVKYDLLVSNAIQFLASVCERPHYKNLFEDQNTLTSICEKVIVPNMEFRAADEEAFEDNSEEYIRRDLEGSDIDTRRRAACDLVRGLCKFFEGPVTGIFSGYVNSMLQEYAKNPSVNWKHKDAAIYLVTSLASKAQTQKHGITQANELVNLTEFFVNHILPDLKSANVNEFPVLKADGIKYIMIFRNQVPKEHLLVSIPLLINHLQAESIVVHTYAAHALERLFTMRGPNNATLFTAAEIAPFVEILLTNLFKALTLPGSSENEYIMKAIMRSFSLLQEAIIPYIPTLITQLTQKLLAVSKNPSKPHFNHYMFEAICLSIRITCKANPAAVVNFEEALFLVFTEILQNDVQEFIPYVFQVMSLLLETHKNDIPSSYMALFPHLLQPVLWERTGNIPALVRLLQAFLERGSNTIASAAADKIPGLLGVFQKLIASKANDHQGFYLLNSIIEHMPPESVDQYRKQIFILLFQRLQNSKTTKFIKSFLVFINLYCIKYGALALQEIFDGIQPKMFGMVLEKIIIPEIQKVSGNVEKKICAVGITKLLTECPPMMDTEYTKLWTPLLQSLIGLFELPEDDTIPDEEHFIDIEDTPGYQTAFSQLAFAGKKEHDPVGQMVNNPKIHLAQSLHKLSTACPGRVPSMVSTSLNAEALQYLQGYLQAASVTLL
UniProt P42575, sequence (P42575 whole entry, looked up): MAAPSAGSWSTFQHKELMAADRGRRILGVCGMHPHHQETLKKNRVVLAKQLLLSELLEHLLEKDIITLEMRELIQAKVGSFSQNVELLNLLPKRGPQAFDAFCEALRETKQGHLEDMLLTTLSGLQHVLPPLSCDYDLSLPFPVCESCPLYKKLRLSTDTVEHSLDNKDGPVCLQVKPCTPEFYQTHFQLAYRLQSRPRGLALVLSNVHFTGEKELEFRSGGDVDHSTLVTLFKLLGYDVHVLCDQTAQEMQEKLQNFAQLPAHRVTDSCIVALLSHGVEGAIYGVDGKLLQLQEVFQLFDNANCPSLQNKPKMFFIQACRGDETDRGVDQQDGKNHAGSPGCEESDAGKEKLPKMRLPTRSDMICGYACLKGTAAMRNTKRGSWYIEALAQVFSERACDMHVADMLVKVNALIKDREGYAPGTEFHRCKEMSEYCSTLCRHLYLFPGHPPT
UniProt Q96CF2, sequence (Q96CF2 whole entry, looked up): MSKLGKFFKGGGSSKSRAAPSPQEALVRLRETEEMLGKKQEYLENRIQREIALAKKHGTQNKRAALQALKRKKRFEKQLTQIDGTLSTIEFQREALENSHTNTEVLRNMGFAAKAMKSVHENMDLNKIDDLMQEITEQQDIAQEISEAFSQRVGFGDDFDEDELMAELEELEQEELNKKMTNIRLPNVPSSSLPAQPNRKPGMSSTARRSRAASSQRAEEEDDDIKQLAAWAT
UniProt Q2TAC2, sequence (Q2TAC2 whole entry, looked up): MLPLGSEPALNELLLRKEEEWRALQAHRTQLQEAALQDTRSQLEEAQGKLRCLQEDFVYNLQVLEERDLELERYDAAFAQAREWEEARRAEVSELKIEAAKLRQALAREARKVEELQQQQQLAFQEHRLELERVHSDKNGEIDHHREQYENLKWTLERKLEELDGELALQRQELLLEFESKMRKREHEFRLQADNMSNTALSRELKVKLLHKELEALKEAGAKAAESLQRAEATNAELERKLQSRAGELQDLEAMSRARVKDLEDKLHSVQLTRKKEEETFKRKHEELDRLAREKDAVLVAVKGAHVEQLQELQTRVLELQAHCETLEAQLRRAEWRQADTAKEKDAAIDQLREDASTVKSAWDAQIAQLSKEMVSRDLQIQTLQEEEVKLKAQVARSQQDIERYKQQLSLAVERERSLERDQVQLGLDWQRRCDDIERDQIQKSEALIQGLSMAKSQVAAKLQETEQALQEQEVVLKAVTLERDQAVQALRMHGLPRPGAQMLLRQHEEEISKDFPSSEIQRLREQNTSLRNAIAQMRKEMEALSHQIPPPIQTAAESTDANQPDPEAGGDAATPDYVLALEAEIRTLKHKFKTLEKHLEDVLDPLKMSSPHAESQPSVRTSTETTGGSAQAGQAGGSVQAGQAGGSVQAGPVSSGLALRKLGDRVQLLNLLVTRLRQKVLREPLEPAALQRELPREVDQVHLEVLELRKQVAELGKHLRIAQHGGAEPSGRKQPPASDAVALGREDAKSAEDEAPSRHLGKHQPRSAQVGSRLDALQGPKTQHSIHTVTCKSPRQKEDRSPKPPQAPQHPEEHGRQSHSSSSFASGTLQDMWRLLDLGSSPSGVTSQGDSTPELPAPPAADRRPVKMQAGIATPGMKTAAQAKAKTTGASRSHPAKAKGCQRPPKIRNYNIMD
UniProt P48730, sequence (P48730 whole entry, looked up): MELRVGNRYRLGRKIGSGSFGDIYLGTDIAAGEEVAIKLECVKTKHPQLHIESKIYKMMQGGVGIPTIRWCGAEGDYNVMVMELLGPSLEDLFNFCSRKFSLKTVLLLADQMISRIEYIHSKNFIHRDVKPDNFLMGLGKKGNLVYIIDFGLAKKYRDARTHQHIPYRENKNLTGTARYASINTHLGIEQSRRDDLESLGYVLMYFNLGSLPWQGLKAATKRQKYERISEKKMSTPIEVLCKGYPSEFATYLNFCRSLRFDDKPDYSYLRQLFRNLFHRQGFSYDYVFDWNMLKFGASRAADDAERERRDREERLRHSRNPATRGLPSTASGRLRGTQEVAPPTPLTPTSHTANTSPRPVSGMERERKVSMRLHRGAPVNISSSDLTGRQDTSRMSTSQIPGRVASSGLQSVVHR
UniProt Q86X95, sequence (Q86X95 whole entry, looked up): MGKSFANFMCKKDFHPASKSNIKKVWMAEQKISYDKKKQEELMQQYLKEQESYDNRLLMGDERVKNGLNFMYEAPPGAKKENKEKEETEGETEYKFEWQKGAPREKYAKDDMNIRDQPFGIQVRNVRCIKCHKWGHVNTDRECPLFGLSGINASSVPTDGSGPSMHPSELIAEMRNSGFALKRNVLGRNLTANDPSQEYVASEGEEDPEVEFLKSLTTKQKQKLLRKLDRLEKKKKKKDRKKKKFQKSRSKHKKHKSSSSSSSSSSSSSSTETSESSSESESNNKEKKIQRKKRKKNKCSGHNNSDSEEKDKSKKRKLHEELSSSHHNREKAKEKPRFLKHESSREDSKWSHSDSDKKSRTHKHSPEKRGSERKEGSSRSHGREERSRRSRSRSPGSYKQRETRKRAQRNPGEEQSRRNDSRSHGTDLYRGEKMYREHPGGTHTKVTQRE
UniProt P09497, sequence (P09497 whole entry, looked up): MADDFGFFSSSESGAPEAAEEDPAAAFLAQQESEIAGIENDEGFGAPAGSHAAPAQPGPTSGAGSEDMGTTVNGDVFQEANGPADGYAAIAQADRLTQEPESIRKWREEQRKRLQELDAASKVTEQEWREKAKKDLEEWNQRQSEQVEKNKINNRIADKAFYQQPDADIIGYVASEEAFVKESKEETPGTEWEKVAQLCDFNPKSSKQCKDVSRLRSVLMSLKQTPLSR
UniProt Q8WUX2, sequence (Q8WUX2 whole entry, looked up): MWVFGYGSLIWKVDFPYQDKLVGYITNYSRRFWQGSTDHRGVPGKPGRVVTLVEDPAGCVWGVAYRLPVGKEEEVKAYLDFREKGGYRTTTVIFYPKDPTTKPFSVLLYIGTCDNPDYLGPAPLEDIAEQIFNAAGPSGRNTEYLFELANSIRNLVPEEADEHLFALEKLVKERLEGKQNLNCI

Target	log2 fold change [1]	log2 fold change [2]	log2 fold change [3]	log2 fold change [4]	log2 fold change [5]
CAMKK2 (UniProt Q96RR4)	-0.047 (inactive)	0.388 (inactive)	0.023 (inactive)	0.019 (inactive)	0.149 (inactive)
CD63 (UniProt P08962)	0.041 (inactive)	0.02 (inactive)	-0.008 (inactive)	0.009 (inactive)	0.035 (inactive)
CCNT1 (UniProt O60563)	0.108 (inactive)	-0.022 (inactive)	-0.036 (inactive)	0.085 (inactive)	0.072 (inactive)
COQ9 (UniProt O75208)	-0.068 (inactive)	-0.025 (inactive)	0.053 (inactive)	-0.081 (inactive)	0.036 (inactive)
CLINT1 (UniProt Q14677)	0.063 (inactive)	0.131 (inactive)	-0.005 (inactive)	-0.009 (inactive)	0.157 (inactive)
CCM2 isoform 2 (UniProt Q9BSQ5)	0.013 (inactive)	0.144 (inactive)	0.046 (inactive)	-0.161 (inactive)	-0.046 (inactive)
CSNK2B (UniProt P67870)	-0.047 (inactive)	0.043 (inactive)	0 (inactive)	-0.028 (inactive)	0.018 (inactive)
CDK6 (UniProt Q00534)	-0.005 (inactive)	-0.002 (inactive)	0.005 (inactive)	-0.036 (inactive)	-0.055 (inactive)
COX5A (UniProt P20674)	0.016 (inactive)	0.059 (inactive)	0.037 (inactive)	-0.075 (inactive)	-0.043 (inactive)
CDK5RAP3 isoform 4 (UniProt Q96JB5)	-0.042 (inactive)	0.054 (inactive)	0.099 (inactive)	0 (inactive)	-0.05 (inactive)
CASP2 (UniProt P42575)	-0.039 (inactive)	0.016 (inactive)	0.027 (inactive)	-0.01 (inactive)	-0.039 (inactive)
CSK (UniProt P41240)	-0.096 (inactive)	0.051 (inactive)	0.057 (inactive)	0.011 (inactive)	-0.032 (inactive)
CLSPN (UniProt Q9HAW4)	0.002 (inactive)	-0.009 (inactive)	-0.043 (inactive)	-0.004 (inactive)	0.036 (inactive)
CNN2 (UniProt Q99439)	-0.061 (inactive)	0.011 (inactive)	0.039 (inactive)	0.007 (inactive)	0.01 (inactive)
CLUH (UniProt O75153)	-0.05 (inactive)	0.027 (inactive)	0.086 (inactive)	-0.016 (inactive)	-0.052 (inactive)
CPSF7 isoform 3 (UniProt Q8N684)	0.007 (inactive)	0.013 (inactive)	-0.012 (inactive)	0.017 (inactive)	-0.013 (inactive)
CDKN2AIP (UniProt Q9NXV6)	-0.036 (inactive)	-0.044 (inactive)	-0.008 (inactive)	0.021 (inactive)	-0.014 (inactive)
CHP1 (UniProt Q99653)	0.022 (inactive)	0.016 (inactive)	-0.058 (inactive)	-0.057 (inactive)	-0.015 (inactive)
CSE1L (UniProt P55060)	-0.024 (inactive)	0.063 (inactive)	0.033 (inactive)	-0.028 (inactive)	-0.009 (inactive)
COMMD2 (UniProt Q86X83)	-0.029 (inactive)	0.053 (inactive)	0 (inactive)	-0.199 (inactive)	0.04 (inactive)
CLPP (UniProt Q16740)	0.037 (inactive)	0.153 (inactive)	0.093 (inactive)	-0.124 (inactive)	0.008 (inactive)
CLPTM1L (UniProt G5E9Z2)	-0.22 (inactive)	0.148 (inactive)	-0.012 (inactive)	-0.07 (inactive)	-0.1 (inactive)
CS (UniProt O75390)	-0.043 (inactive)	0.089 (inactive)	0.053 (inactive)	-0.015 (inactive)	-0.016 (inactive)
CSNK2A2 (UniProt P19784)	-0.025 (inactive)	0.08 (inactive)	0.052 (inactive)	0.028 (inactive)	0.012 (inactive)
CPT1A (UniProt P50416)	0.095 (inactive)	0.011 (inactive)	0.125 (inactive)	-0.022 (inactive)	-0.118 (inactive)
CHMP4C (UniProt Q96CF2)	-0.002 (inactive)	0.169 (inactive)	0.045 (inactive)	0.051 (inactive)	0.03 (inactive)
CHCHD4 isoform 2 (UniProt Q8N4Q1)	0.08 (inactive)	0.205 (inactive)	-0.006 (inactive)	-0.489 (active)	-0.113 (inactive)

Target	log2 fold change [1]	log2 fold change [2]	log2 fold change [3]	log2 fold change [4]	log2 fold change [5]
CHAC2 (UniProt Q8WUX2)	-0.036 (inactive)	-0.034 (inactive)	-0.034 (inactive)	0.008 (inactive)	0.027 (inactive)
CIR1 (UniProt Q86X95)	-0.075 (inactive)	-0.286 (inactive)	-0.241 (inactive)	0.198 (inactive)	0.217 (inactive)
CDK5 (UniProt Q00535)	-0.015 (inactive)	0.087 (inactive)	-0.003 (inactive)	-0.023 (inactive)	-0.005 (inactive)
CSNK1A1 (UniProt P48729)	0.048 (inactive)	0 (inactive)	0.008 (inactive)	0.046 (inactive)	0.02 (inactive)
CDC42EP1 (UniProt Q00587)	-0.067 (inactive)	0.107 (inactive)	0.041 (inactive)	0.043 (inactive)	-0.029 (inactive)
CKS1B (UniProt P61024)	-0.004 (inactive)	0.056 (inactive)	0.024 (inactive)	-0.067 (inactive)	-0.02 (inactive)
CCNB1 (UniProt P14635)	-0.004 (inactive)	0.036 (inactive)	0.015 (inactive)	-0.007 (inactive)	0.026 (inactive)
COA6 isoform 2 (UniProt Q5JTJ3)	0.06 (inactive)	0.08 (inactive)	0.038 (inactive)	-0.06 (inactive)	-0.015 (inactive)
COX7B (UniProt P24311)	-0.003 (inactive)	0.001 (inactive)	0.063 (inactive)	-0.018 (inactive)	0.018 (inactive)
CD151 (UniProt P48509)	-0.126 (inactive)	0.049 (inactive)	0.031 (inactive)	-0.046 (inactive)	0.101 (inactive)
COMT (UniProt P21964)	0.024 (inactive)	0.142 (inactive)	0.09 (inactive)	-0.028 (inactive)	-0.038 (inactive)
CSTF3 (UniProt Q12996)	-0.005 (inactive)	0.064 (inactive)	-0.007 (inactive)	0.03 (inactive)	-0.016 (inactive)
CA8 (UniProt P35219)	0.006 (inactive)	0.059 (inactive)	0.052 (inactive)	0.025 (inactive)	-0.045 (inactive)
CRMP1 isoform 2 (UniProt Q14194)	-0.014 (inactive)	0.074 (inactive)	-0.066 (inactive)	0.002 (inactive)	-0.006 (inactive)
CLN3 (UniProt Q13286)	0.005 (inactive)	-0.032 (inactive)	-0.315 (inactive)	-0.119 (inactive)	0.087 (inactive)
CSNK1D (UniProt P48730)	-0.08 (inactive)	-0.067 (inactive)	-0.192 (inactive)	-0.011 (inactive)	-0.015 (inactive)
CCDC57 (UniProt Q2TAC2)	0.015 (inactive)	0.262 (active)	0.047 (inactive)	-0.161 (inactive)	-0.139 (inactive)
CLTB (UniProt P09497)	0.021 (inactive)	-0.01 (inactive)	-0.016 (inactive)	-0.01 (inactive)	-0.02 (inactive)
CHD4 isoform 2 (UniProt Q14839)	-0.065 (inactive)	0 (inactive)	0.021 (inactive)	0.049 (inactive)	0.032 (inactive)
CRTC3 (UniProt Q6UUV7)	-0.083 (inactive)	0.044 (inactive)	-0.065 (inactive)	0.004 (inactive)	0.034 (inactive)
CETN2 (UniProt P41208)	0.027 (inactive)	0.046 (inactive)	-0.012 (inactive)	0.06 (inactive)	0.08 (inactive)
CIZ1 (UniProt Q9ULV3)	0.021 (inactive)	0.047 (inactive)	0.025 (inactive)	0.062 (inactive)	0.029 (inactive)
CIT isoform 4 (UniProt O14578)	-0.055 (inactive)	0.002 (inactive)	0.001 (inactive)	-0.011 (inactive)	0.009 (inactive)
CDC42BPA isoform 6 (UniProt Q5VT25)	-0.101 (inactive)	-0.039 (inactive)	0.083 (inactive)	0.031 (inactive)	0.069 (inactive)
CHST11 (UniProt Q9NPF2)	0.018 (inactive)	-0.061 (inactive)	0.055 (inactive)	0.007 (inactive)	-0.139 (inactive)
CPQ (UniProt Q9Y646)	0.045 (inactive)	-0.077 (inactive)	-0.078 (inactive)	-0.031 (inactive)	0.084 (inactive)
